This passage reports inhibition results from PubChem BioAssay AID615 (Sanford-Burnham Center for Chemical Genomics, 2007).

Screen size: about 21,000 compounds; fewer than 10 were called active. The list is a sample of the results. A number with no mark means an inactive call.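 The calls were made as follows: active = inhibition above 50% at the 20 µM single-dose screen; inactive = the rest.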

The assay deals with Alkaline phosphatase, tissue-nonspecific isozyme (Homo sapiens) (UniProt P05186). Put plainly: human TNAP enzyme inhibitors, primary screen, biochemical, colorimetric, p-nitrophenol readout (AID 615).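 Also: 0% = DMSO only wells and 100% = 1 mM levamisole wells.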 The note with it: purified TNAP, pNPP hydrolysis, absorbance 405 nm; at 20 µM; active compounds read high.
Sequence of Alkaline phosphatase, tissue-nonspecific isozyme (Homo sapiens) (P05186 whole entry, looked up): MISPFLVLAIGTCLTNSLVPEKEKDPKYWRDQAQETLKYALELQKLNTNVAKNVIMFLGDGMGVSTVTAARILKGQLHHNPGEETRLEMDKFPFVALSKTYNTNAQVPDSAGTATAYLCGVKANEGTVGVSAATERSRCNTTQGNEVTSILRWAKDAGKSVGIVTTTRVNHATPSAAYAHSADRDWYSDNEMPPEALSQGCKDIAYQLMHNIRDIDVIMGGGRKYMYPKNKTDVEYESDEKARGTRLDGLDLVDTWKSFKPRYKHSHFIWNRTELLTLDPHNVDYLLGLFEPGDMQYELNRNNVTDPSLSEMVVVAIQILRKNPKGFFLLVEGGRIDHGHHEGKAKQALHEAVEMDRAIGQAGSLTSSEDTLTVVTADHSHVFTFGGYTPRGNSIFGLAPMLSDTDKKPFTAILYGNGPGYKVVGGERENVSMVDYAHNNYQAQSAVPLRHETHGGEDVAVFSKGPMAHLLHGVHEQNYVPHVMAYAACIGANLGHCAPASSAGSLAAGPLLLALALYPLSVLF
By inhibition is commonly meant the drop in the measured response relative to a control, in per cent. For the molecule `COC(=O)c1ccccc1NC(=O)CN(Cc1ccccc1)S(C)(=O)=O`, the inhibition was 6%.
`CCCc1nc2ccccc2c(C(=O)OCc2nnc(-c3cc(OC)c(OC)c(OC)c3)o2)c1CC`: the inhibition is 1.2%.
On to `CCOC(=O)c1cc2occc2n1CC(=O)NC1CCC(C)CC1` (stereo not drawn), for which the inhibition is 5.1%.
`CCOc1cccc(=O)c2c(C)n(CC3CCCO3)c(C)c12` (stereo not drawn): the inhibition was -12.4%.
Take `O=C(NC1CC2CCCC(C1)N2C(=O)N1CCCCC1)C1CCCCC1` (stereo not drawn): the inhibition was 4.8%.
On to `CCOC(=O)C1C(=O)NC(N2CCN(c3ccccc3)CC2)=NC1c1ccco1` (stereo not drawn), for which the inhibition is 2.1%.
With `CCN(Cc1cc2cc(C)ccc2[nH]c1=O)S(=O)(=O)c1ccccc1`, the inhibition is 6.4%.
Under `O=C(NCCCCO)C(F)(F)C(F)(F)C(F)(F)C(=O)NCCCCO` stands 4.2%; under `Cc1cc(N2C(=O)C(=O)/C(=C(/O)c3ccccc3)C2c2cccc(Br)c2)no1` (stereo not drawn), 0.9%.
Regarding `CN(c1nc2ccccc2n2c(-c3ccco3)nnc12)S(=O)(=O)c1ccccc1`, the inhibition was 4.7%.
With `CC(=O)c1cccc(NC(=O)N2CCCC2C(=O)NCCC(C)C)c1` (stereo not drawn), the inhibition is 7.2%.
Turning to `Cc1ccc(F)cc1NC(=O)c1cccc(N(C)C)c1`, the inhibition was 5%.
For the molecule `CC1=C2C(=O)OC(c3ccoc3)C2(C)CCC1` (stereo not drawn), the inhibition was 0%.
Take `CCOC(=O)CSc1nnc(-c2ccco2)n1C`: the inhibition was 3%.
With `Cc1ccc(C(=O)OCC(=O)NCc2ccc3c(c2)OCO3)s1` the figure was 3.6%.
Under `Cc1ccc(S(=O)(=O)N2CCC(C(=O)OCC(=O)N3CC(=O)Nc4ccccc43)CC2)cc1` stands 5.7%.
In the case of `CCCCCNC(=O)Cc1ccc(OC)cc1`, the inhibition was 2.1%.
Consider `Cc1nc(NCc2ccccc2)c(C(N)=O)c2c1COC(C)(C)C2`, for which the inhibition is 3%.
For the molecule `CC(=O)N(Cc1cccs1)C1CCOC(C)(C)C1` (stereo not drawn), the inhibition was 2.9%.
As for `CSc1nc(O)c(Cc2ccccc2)c(=O)[nH]1`, the inhibition was 0.9%.
For `CC(C)C(NC(=O)c1cccc(S(=O)(=O)N2CCOCC2)c1)C(=O)NCCc1ccccn1` (stereo not drawn), the inhibition is 4.3%.
Take `CSCCC1NC2(C(=O)Nc3ccc(Cl)cc32)[C@@H]2C(=O)N(C3CCCC3)C(=O)[C@H]12` (stereo partly drawn): the inhibition was 7.3%.
For the molecule `Cc1cnc(NC(=O)CSc2nnc(-c3ccc(Cl)cc3Cl)n2N)s1`, the inhibition was -1.5%.
`COc1ccc(-c2c3c(=O)n(C)c(=O)n(C)c3cn2NC(C)=O)cc1`: the inhibition is 3.2%.
On to `CCSC1=C(C#N)C(=O)n2c1cc1c2CCCC1`, for which the inhibition was 1.7%.
For the molecule `Cc1cc(C(=O)N2CCN(c3ccccn3)CC2)c(C)o1`, the inhibition was 6%.
For `COc1cccc(-c2nnc(N(C)C(=O)c3ccno3)s2)c1`, the inhibition is 2.3%.
Consider `CC(=O)N1CSCC1C(=O)O` (stereo not drawn), for which the inhibition was 8.6%.
As to `COc1ccc(O)c(C=Nc2cc(C)on2)c1`, the inhibition was 5.7%.
On to `O=C1CSC(=O)N1CCOCCN1C(=O)CSC1=O`, for which the inhibition is 4.8%.
On to `COc1ccc(C2CC(c3ccc(C)cc3)Nc3nc(N)nn32)cc1` (stereo not drawn), for which the inhibition is 3.3%.
Under `CC1(C)CC(=O)C(C2=NC(C)(C)Cc3ccccc32)=C(O)C1` stands -1%; under `CCn1c(SCC(=O)NCc2ccco2)nnc1-c1ccc(N)cc1`, 0.2%.
For `CCOc1cc(C)c(Cl)cc1S(=O)(=O)n1nnc2ccccc21`, the inhibition was 3.6%.
As to `CC1CCCN(C(=O)Cn2c(=O)oc3ccccc32)C1` (stereo not drawn), the inhibition is 3.7%.
With `O=C(Nc1c(Cl)cccc1Cl)C1CCC1`, the inhibition was 3.6%.
With `Cc1cc(C)nc(SCc2ccccc2C#N)n1` the figure was 1.7%; with `COc1ccccc1Nc1ncc(C(C)=O)c(C)n1`, 1.9%.
Under `O=C(O)CN(Cc1ccco1)S(=O)(=O)c1ccccc1` stands 0%; under `CCC(=O)Nc1ccc(C(=O)Nc2ccc3c(c2)C(=O)N(CC2CCCO2)C3=O)cc1` (stereo not drawn), 3.2%; under `CCCc1cc(=O)n2[nH]c(SCc3ccccc3)nc2n1`, 4.4%.
Take `N#Cc1nc(-c2ccc(OCc3ccccc3)cc2)oc1NCCCN1CCOCC1`: the inhibition was 4%.
In the case of `O=S(=O)(NCc1cccnc1)c1ccc(Br)s1`, the inhibition was 2.9%.
Consider `Cc1ccc(C(=O)N2CCN(C3CCCCC3)CC2)s1`, for which the inhibition was 2.5%.
For `COC(=O)c1cc(NC(=O)CN2CCC(C(N)=O)(N3CCCCC3)CC2)cc(C(=O)OC)c1`, the inhibition is -6.8%.
On to `COc1cccc(NC(=O)c2ccccc2SC)c1`, for which the inhibition was 0.3%.
`COC(=O)c1ccc2c(c1)S(=O)(=O)NC(=NCCCN1CCOCC1)S2`: the inhibition is 3.7%.
As for `O=C(c1ccco1)N(Cc1nc2ccccc2c(=O)[nH]1)C1CCCC1`, the inhibition is -5.2%.
On to `Cc1ccccc1OCCC(=O)Nc1c(C)n(C)n(-c2ccccc2)c1=O`, for which the inhibition is 0%.
For the molecule `Cc1cc(C)c(C(=O)CN2C(=O)CCC2=O)cc1C`, the inhibition is 5%.
`O=S(=O)(c1ccccc1)N(CC(O)CN1CCCCC1)c1ccccc1` (stereo not drawn): the inhibition was -1.4%.
Regarding `COC(=O)c1ccccc1NC(=O)c1ccccc1NS(C)(=O)=O`, the inhibition is 8.2%.
Consider `COC(=O)c1cc(Cl)c(NC(=O)c2ccco2)cc1OC`, for which the inhibition is -4.4%.
With `COc1cc(OC)cc(C(=O)Nc2ncc3c(n2)CC(C)(C)CC3=O)c1` the figure was 3.1%.
`CC1CCCCC1NC(=O)CSc1nnc(N)s1` (stereo not drawn): the inhibition was 0%.
On to `COc1ccc(CNC(=O)c2cc3c(=O)n4ccccc4nc3n(CC3CCCO3)c2=N)cc1` (stereo not drawn), for which the inhibition was 0.4%.
Turning to `COc1c(F)c(F)c(-c2csc(N)n2)c(F)c1F`, the inhibition is 1%.
As for `COC(=O)c1cccc(NC(=O)CSc2nc(C)cc(=O)[nH]2)c1`, the inhibition was 6.2%.
Consider `CC(NCCO)C(=O)C12CC3CC(CC(C3)C1)C2` (stereo not drawn), for which the inhibition is 6.7%.
For `CCn1nc(NC(=O)c2ccco2)c2cc3ccc(C)cc3nc21`, the inhibition is 4.2%.
In the case of `COc1ccc(CNC2CCCCC2)cc1`, the inhibition is 3.7%.
`CC(C)[C@H](NC(=O)Nc1ccc(S(N)(=O)=O)cc1)C(=O)O`: the inhibition was 4.9%.
In the case of `O=S(=O)(NCc1ccc2c(c1)OCO2)c1cccc2nsnc12`, the inhibition was 5.8%.
For `Cc1ccc(S(=O)(=O)N2CCOCC2)cc1C(=O)NCc1ccc(F)cc1`, the inhibition was 0%.
Under `O=C(NCC1CCCO1)C(C(=O)c1ccccc1)n1cc(Cl)ccc1=O` (stereo not drawn) stands 6.1%.
As for `Cc1nnc(N(Cc2ccco2)C(=O)c2ccno2)s1`, the inhibition was 1.8%.
With `O=C(Nc1ccc2c(c1)OCCO2)c1ccncc1`, the inhibition is 3.7%.
Take `CCOC(=O)c1sc(/N=C/Nc2nc(C)c(C(=O)OCC)s2)nc1C`: the inhibition is 0%.
`COc1ccc(N(Cc2cc3cc(OC)ccc3[nH]c2=O)S(C)(=O)=O)cc1`: the inhibition is 2.6%.
With `O=C(CSc1ncccn1)NCCc1ccccc1` the figure was 1.9%; with `CC12CCC(C(=O)N(CCC#N)CCC#N)(CC1=O)C2(C)C` (stereo not drawn), 5.5%; with `CNC(=O)CSc1nnc(CCc2ccccc2)n1-c1ccccc1`, -9%.
On to `O=C(CCCOc1ccccc1)Nc1cccc(C(=O)O)c1`, for which the inhibition was 7.6%.
Turning to `CC(C)C[C@H](NC(=O)NCCc1ccc(Cl)cc1)C(=O)O`, the inhibition was 2.2%.
Regarding `Cc1cc(C)c2nc(SCCC#N)nc(C)c2c1`, the inhibition is -0.5%.
With `CCCCn1nnnc1NCc1cc(OC)c(OC)c(OC)c1` the figure was -0.6%.
On to `C=CCn1c(COc2ccccc2)nnc1SCC(=O)NCC(=O)OCC`, for which the inhibition is -6.9%.
Regarding `CC(=O)Cc1nsc(NC(=O)c2ccc(COc3ccc(C)cc3)o2)n1`, the inhibition was 1.5%.
Take `Cc1cc(NC(=O)c2cnn3cccnc23)n(-c2ccccc2)n1`: the inhibition was 3.9%.
With `Cc1ccc(S(=O)(=O)N2CCC(C(=O)N[C@@H](C)C(=O)NCCc3ccccc3)CC2)cc1` the figure was -7.1%.
For the molecule `CCC(CC)C(=O)Nc1cc(C(=O)OC)cc(C(=O)OC)c1`, the inhibition is 4.4%.
Under `CC(=O)N1CCN(CCN=CC2=C(O)CC(C)(C)CC2=O)CC1` stands 5.5%.
In the case of `Cc1ccc2c(C(=O)CN3CCCC3)c(C)[nH]c2c1`, the inhibition is -14.5%.
Regarding `O=C(O)CN(Cc1ccco1)S(=O)(=O)c1ccc(F)cc1`, the inhibition is 0.4%.
`COc1ccc(NC2CC(=O)N(C)C2=O)cc1` (stereo not drawn): the inhibition was 3.1%.
Turning to `Cc1occc1C(=O)Nc1cccc(Cn2cccn2)c1`, the inhibition is -2.4%.
Under `CC(=O)OCc1cc(=O)n(C)c(=O)n1C` stands 1.6%; under `Nc1nnnn1/N=C/c1cccs1`, 0%; under `CC(C)c1nc(-c2ccccn2)no1`, 2.2%.
On to `CSCCC(NC(=O)c1ccc(=O)n(C)n1)c1nc2ccccc2[nH]1` (stereo not drawn), for which the inhibition is -0.4%.
For the molecule `CCc1ccccc1N(CC(=O)N1CCN(c2ccccc2F)CC1)S(C)(=O)=O`, the inhibition is 3.4%.
In the case of `Cc1cccc(N(CC(O)CN(C)C)S(=O)(=O)c2ccccc2)c1` (stereo not drawn), the inhibition is 6%.
`CC(=O)Nc1nc(C)c(Cc2ccccc2)c(=O)[nH]1`: the inhibition is 0%.
`CC(C)C(c1nnnn1C1CCCC1)N1CCN(c2ccccc2F)CC1` (stereo not drawn): the inhibition was 4.1%.
Take `O=C(NC(c1ccccc1)c1ccccc1)N1CCN(CCO)CC1`: the inhibition was 5.5%.
Under `c1ccc(-n2ncc(-c3nn[nH]n3)n2)cc1` stands 1.2%.
Under `COc1ccc(C2/C(=C(/O)c3ccc(OC(C)C)cc3)C(=O)C(=O)N2CCCN2CCOCC2)cc1` (stereo not drawn) stands 2.6%; under `CCCOc1ccc(CN(CCO)CCO)cc1C(=O)OC`, 8.5%.
With `CCC(=O)Nc1cccc(NC(=O)CSc2nnnn2C2CCCC2)c1` the figure was 4.5%.
Take `CCOC(=O)N1CCN(Cc2oc(CO)cc(=O)c2O)CC1`: the inhibition is 4.3%.
With `Cc1ccc(-n2c(Cc3cccs3)nnc2SCC(=O)OC(C)C)cc1` the figure was -1%.
For the molecule `CCc1nnc(NC(=O)CSc2nnc(-c3ccncc3)n2Cc2ccccc2)s1`, the inhibition was 5.3%.
Turning to `Cn1c(=O)c2c(nc(Br)n2CCSc2nc3ccccc3o2)n(C)c1=O`, the inhibition was 0%.
